The list is not random: actives were taken first. Their share in the collection is about 3.5%.
FBW7 act – activators of human E3 ligase FBW7 | hit rate 0.13% among 650,000 | normalized activity (activation), % at 26.1 µM | AlphaScreen FBW7–phospho-cyclin E peptide binding, activator screen | Q969H0; in the data active = normalized activity above about 1.9%;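 also: purified mutant Fbw7 with reduced substrate affinity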
GPR151 activ – human GPR151 activation; Q8TDV0; activation, % at 11.2 µM; hit rate 1% among 650,000; PathHunter beta-arrestin GPR151 cells, luminescence; in the data active = activation above about 4.9%;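 also: 0% = median of compound wells and 100% = cells with positive control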
TEAD-YAP inh – TEAD-YAP interaction inhibition | inhibition, % at 9.12 µM | hit rate 1.4% among 640,000 | HEK-TIYL cells, TEAD-Gal4/YAP UAS-luciferase luminescence | AID 1259422; in the data active = inhibition above about 32%;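 also: 0% = median of test compound wells and 100% = reference inhibitor wells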
MITF primary – blocks human microphthalmia-associated transcription factor; AlphaScreen MITF homodimerization, bead proximity signal; inhibition, % at 2.6 µM; O75030; hit rate 0.91% among 650,000; in the data active = inhibition above about 50%;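 also: 0% = vehicle wells with protein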
Target sequence (O75030 whole entry, looked up): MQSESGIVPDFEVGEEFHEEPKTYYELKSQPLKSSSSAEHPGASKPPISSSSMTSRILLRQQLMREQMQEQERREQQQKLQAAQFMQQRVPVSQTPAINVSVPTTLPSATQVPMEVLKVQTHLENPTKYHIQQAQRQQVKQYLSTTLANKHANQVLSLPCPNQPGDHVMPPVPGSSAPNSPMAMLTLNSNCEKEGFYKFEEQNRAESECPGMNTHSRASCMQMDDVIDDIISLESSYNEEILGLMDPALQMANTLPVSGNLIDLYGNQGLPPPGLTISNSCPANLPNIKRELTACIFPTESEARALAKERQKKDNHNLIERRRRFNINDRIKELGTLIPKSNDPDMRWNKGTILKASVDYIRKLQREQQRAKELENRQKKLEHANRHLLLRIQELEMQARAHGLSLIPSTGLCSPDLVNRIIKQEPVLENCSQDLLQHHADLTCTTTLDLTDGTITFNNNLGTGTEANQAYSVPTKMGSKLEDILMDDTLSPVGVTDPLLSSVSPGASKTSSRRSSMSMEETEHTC
Numbers without * were called inactive.

SMILES	FBW7 act	GPR151 activ	TEAD-YAP inh	MITF primary
COc1cc(/C=C2\SC(N)=NC2=O)ccc1OCC(=O)Nc1ccc(C)cc1	0	-1	34*	12
O=C1N=C(c2ccccc2)S/C1=C/C=C\c1ccccc1	0	0	15	13
Cc1ccc(N=Cc2sc3ccccc3c2O)cc1C	0	-1	74*	-4
Cc1nn(CC(=O)NCCC2=CCCCC2)c(=O)c2cccn12	1	-2	4	9
C=CCn1c(SCC(=O)Nc2ccc3[nH]c(=O)[nH]c3c2)nnc1-c1ccccc1F	0	-1	-5	-1
COCCOC(=O)c1[nH]c2c(c1C)C(=O)CC(c1ccccc1)C2 (configuration not stated)	0	0	49*	3
COc1ccc(N(/C=C2\Sc3ccccc3C2=O)C(=O)c2ccc(C)cc2)cc1	0	-9	41*	-7
FC(F)(F)c1cccc(NCc2cn3cccnc3n2)c1	2.3*	0	-1	3
CCC[n+]1c(/C=C2\Sc3ccccc3N2CC)ccc2ccccc21	0	4	88*	7
CCN1/C(=C/c2ccc3cc(C)ccc3[n+]2CCO)Sc2ccccc21	0	0	58*	26
COc1ccc(CN2CCCN(C)CC2)c(OC)c1	0	3	7	28
CC(C)(C)c1ccc(S(=O)(=O)N/N=C/c2ccccc2[N+](=O)[O-])cc1	0	0	13	13
O=C(CSc1ccc2nnc(-c3cccs3)n2n1)NCc1ccccc1	0	0	-2	10
COc1ccc(C(=O)Nn2c(SCC(=O)NC3CCCCC3)nc3ccccc3c2=O)cc1	0	-1	81*	9
Cc1cc(NC(=O)CN(C)CCOc2ccccc2)ccc1Br	0	1	5	36
COc1ccc(OC(=O)c2cccc(Br)c2)cc1	0	1	-4	19
Oc1ccc(CCNc2nc(Nc3ccc4ncccc4c3)nc3c2ncn3-c2ccsc2)cc1	0	-1	56*	2
COC(=O)c1ccccc1NC1=NS(=O)(=O)c2cc([N+](=O)[O-])ccc21	0	0	1	-3
COCCNC(=O)C(=O)Nc1cccc(OC)c1	1	-3	-30	18
Cc1cc(C)c(C#N)c(SCc2nc3cc([N+](=O)[O-])c([N+](=O)[O-])cc3[nH]2)n1	0	0	86*	5
CC(=O)Oc1ccc(C(=O)O/N=C(\N)c2ccccn2)cc1	0	-8	50*	-7
CCOC(=O)NC(Nc1sc2c(c1C#N)CCC(C(C)(C)C)C2)(C(=O)OCC)C(F)(F)F (configuration not stated)	0	-1	-19	0
CC(=O)Oc1ccccc1-c1nc2s/c(=C\c3cccc(F)c3)c(=O)n2n1	0	2	-13	7
Cc1c(C(=O)OC(C)C)sc(NC(=O)CCc2ccccc2)c1C(N)=O	0	0	4	10
NC(=O)Nc1ccc(C(=O)OCCOc2ccc(Cl)cc2)cc1	0	0	-7	-10
SMILES	FBW7 act	GPR151 activ	TEAD-YAP inh	MITF primary
COc1ccc2c(c1)CC(c1cnc3ccc(-c4cn[nH]c4)cc3n1)CO2 (configuration not stated)	1	0	33*	11
Nc1nonc1-c1nc2ccccc2n1CC(=O)Nc1ccccc1F	0	1	54*	1
N#Cc1ccccc1NC(=O)COC(=O)CSc1nnc(-c2ccc3c(c2)OCO3)o1	0	-2	38*	-1
COc1ccc(N(/C=C2\Sc3ccccc3C2=O)C(=O)c2ccccc2)cc1	0	-9	54*	-4
COc1ccc(/C=C2\SC(=S)N(c3ccc(O)c(C(=O)O)c3)C2=O)cc1	0	-1	6	0
COCC(C)n1c(C)cc(C(=O)COC(=O)c2cccn2C)c1C (configuration not stated)	0	-2	67*	11
CCc1c(C)nc(NC2CCN(CC(=O)Nc3ccc4c(c3)OCCO4)CC2)[nH]c1=O	0	1	1	-15

Screening results (PubChem)
